Assay outcomes (PubChem BioAssay)
FEN1 inhibitor – inhibitors of human flap endonuclease 1; Recombinant FEN1 flap cleavage, fluorescence, 15 min; AID 588795; 0.35% of 390,000 active; P39748; Potency, µM (doses to about 114 µM), for the others: at the highest dose activity change, negative = inhibition, most hits filed as inhibitors; further: potency means the concentration at half of the fitted maximal effect; on the % scale 0 is the no-effect control and ±100 the full control effect; nearly all actives have a fitted effect of over 65% in size
Target sequence (P39748 whole entry, looked up): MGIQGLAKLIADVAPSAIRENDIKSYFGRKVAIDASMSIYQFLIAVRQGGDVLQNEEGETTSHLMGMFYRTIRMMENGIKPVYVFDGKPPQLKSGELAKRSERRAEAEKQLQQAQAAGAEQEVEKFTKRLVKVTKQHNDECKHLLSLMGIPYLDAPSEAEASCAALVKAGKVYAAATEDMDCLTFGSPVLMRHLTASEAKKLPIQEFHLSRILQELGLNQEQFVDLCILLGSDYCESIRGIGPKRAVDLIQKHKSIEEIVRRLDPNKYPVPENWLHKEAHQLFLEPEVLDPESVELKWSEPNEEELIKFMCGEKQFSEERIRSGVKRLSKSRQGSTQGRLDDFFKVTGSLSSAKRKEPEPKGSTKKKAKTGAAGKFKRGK
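Quantitative HTS format: each compound was titrated, incubated with 10 nM nuclease for 15 min at room temperature, then challenged with flap substrate at 50 nM final. Signal change over 15 min gave concentration–effect curves.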
PI5P4K alpha inh – inhibitors of human PI5P4K alpha. P48426. PI5P4Kalpha enzyme, ADP-Glo luminescence, 60 min; active compounds read low. max response, %. 1.2% of 330,000 active; active means max response of -50% or lower; inconclusive means between -30% and -50%; inactive means -30% or higher; further: value at the top dose of about 77 µM; on the % scale 0 is the no-effect control and ±100 the full control effect
Target sequence (P48426 whole entry, looked up): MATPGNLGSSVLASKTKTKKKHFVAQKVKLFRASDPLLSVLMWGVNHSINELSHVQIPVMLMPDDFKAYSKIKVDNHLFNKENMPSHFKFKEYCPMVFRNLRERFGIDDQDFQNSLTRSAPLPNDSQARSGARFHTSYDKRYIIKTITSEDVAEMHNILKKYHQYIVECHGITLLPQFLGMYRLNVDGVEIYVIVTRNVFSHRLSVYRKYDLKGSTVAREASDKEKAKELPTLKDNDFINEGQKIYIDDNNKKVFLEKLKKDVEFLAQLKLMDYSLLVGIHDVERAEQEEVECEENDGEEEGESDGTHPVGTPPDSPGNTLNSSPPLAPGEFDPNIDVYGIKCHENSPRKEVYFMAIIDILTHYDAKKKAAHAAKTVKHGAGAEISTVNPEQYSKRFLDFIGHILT
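Human PI5P4Kalpha with substrate in 0.038 M HEPES pH 7.4, 0.28 mM EGTA, 0.1% CHAPS, 5% DMSO; reaction started with 5 microM ATP (final), 60 min at room temperature. ADP formed read by ADP-Glo luminescence.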
WRN helicase inh – WRN helicase (human) inhibition | 0.46% of 360,000 active | WRN helicase unwinding, fluorescent forked duplex, kinetic | Potency, µM (top dose mostly 114 µM), without a hit: top-dose activity change, negative = inhibition, most hits filed as inhibitors | Q14191 | AID 651768; further: potency means the concentration at half of the fitted maximal effect; on the % scale 0 is the no-effect control and ±100 the full control effect; nearly all actives have a fitted effect of over 55% in size
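Fluorescence dequenching readout, ex 525 nm/em 598 nm, kinetic mode: forked duplex DNA (100 nM final) with adjacent fluorophore and quencher unwound by WRN (20 nM final) with 2 mM ATP. Compound preincubation 15 min, room temperature.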
Tb PGK inh – inhibitors of T. brucei phosphoglycerate kinase; P07378; PGK/GAPDH coupled, Kinase-Glo luminescence, 60 min; Potency, µM (top dose mostly 57.5 µM), inactives show at the highest dose activity change, negative = inhibition, usual class: inhibitors; 0.043% of 380,000 active; AID 602233; further: potency means the concentration at half of the fitted maximal effect; on the % scale 0 is the no-effect control and ±100 the full control effect; nearly all actives have a fitted effect of over 60% in size
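Luminescent ATP detection (Kinase-Glo Plus) follows a 60-minute room-temperature incubation, with wells lacking PGK as controls. Buffer: 100 mM TEA (pH 7.6), 5 mM MgCl2, 0.01% Tween-20. Coupling enzyme GAPDH (100 nM final) supplies unstable 1,3-BPG in-well.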
TDP1 inh – blocks human tyrosyl-DNA phosphodiesterase 1; AID 485290; 0.28% of 350,000 active; Q9NUW8; Potency, µM (highest dose often 130 µM), inactives show at the highest dose activity change, negative = inhibition, most hits filed as inhibitors; recombinant TDP1, AlphaScreen DNA substrate cleavage; further: potency means the concentration at half of the fitted maximal effect; on the % scale 0 is the no-effect control and ±100 the full control effect; nearly all actives have a fitted effect of over 40% in size
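Enzyme-compound mixtures sat 15 min at room temperature, followed by a 5 min reaction with 15 nM final substrate and 10 min with AlphaScreen beads. Recombinant human Tdp1 was used at 1 nM final.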
Tb PFK inh-1 – inhibitors of T. brucei phosphofructokinase; 0.17% of 330,000 active; T. brucei PFK, ADP-Glo luminescence; Potency, µM (highest dose often 57.5 µM), for the others: at the top dose activity, negative = inhibition, actives largely listed as inhibitors; O15648;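 further: potency means the concentration at half of the fitted maximal effect; 0% = uninhibited 1x PFK enzyme wells and -100% = no-enzyme wells; nearly all actives have a fitted effect of over 60% in size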
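In TEA buffer at pH 8.0 with 5 mM MgCl2, enzyme (1.25 nM) converted F6P (0.5 mM) and ATP (0.1 mM) for 45 min at room temperature. ADP product was read by luciferase luminescence.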
Tb PFK KinaseGlo – orthogonal confirmation of T. brucei phosphofructokinase inhibitors. shares compounds with Tb PFK inh-1. Tb PFK enzyme, ATP depletion, Kinase-Glo Plus luminescence. Potency, µM (highest dose often 57.5 µM), inactives show top-dose inhibition. 47% of 1,100 active. AID 504636; calls by dose curve; further: potency means the concentration at half of the fitted maximal effect; nearly all actives have a fitted effect of over 60% in size
Tb PFK inh-2 – T. brucei PFK enzyme inhibition, hit validation | shares compounds with Tb PFK inh-1 | purified T. brucei PFK, ADP-Glo luminescence, 45 min | Potency, µM (series often up to 57.5 µM), for inactives: top-dose activity change, negative = inhibition, actives largely listed as inhibitors | 41% of 1,100 active | AID 504637;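 further: potency means the concentration at half of the fitted maximal effect; plate controls were full PFK enzyme control for no effect and no enzyme control for full effect; nearly all actives have a fitted effect of over 60% in size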
* marks the source's active call; other numbers are inactive results; [ ] = dose if it differs, or a comment. This is a sample that favours compounds with a hit; in the whole collection about 1.5% have one here. Unless noted, the call rests on the fitted dose curve; in most records, active means well fitted curve in the direction sought with a large enough effect; inconclusive means small, poorly fitted or top-dose-only effect, or another doubt; inactive means no such curve, though single readings can be large; an effect the other way counts as inactive or inconclusive.

What do the screens show for `CN(CCc1ccccc1)C(=O)c1ccc(NC(=O)Cc2cccc([N+](=O)[O-])c2)cc1`?
FEN1 inhibitor: inconclusive; PI5P4K alpha inh: -1; WRN helicase inh: -2%; Tb PGK inh: -8%; TDP1 inh: 4%; Tb PFK inh-1: -24%

What do the screens show for `Cc1ccc(-n2c(C)cc(/C=C3/C(=O)NC(=O)N(Cc4ccco4)C3=O)c2C)cc1`?
FEN1 inhibitor: -5%; PI5P4K alpha inh: -13; WRN helicase inh: -13%[11.6 µM]; Tb PGK inh: -3%; TDP1 inh: -3%; Tb PFK inh-1: -1%

What do the screens show for `O=C(/C=C/c1ccc(OCCCF)cc1)NCc1cccc(Cl)c1`?
FEN1 inhibitor: -6%; PI5P4K alpha inh: 19; WRN helicase inh: -13%; Tb PGK inh: 0%; TDP1 inh: 2%; Tb PFK inh-1: inconclusive; Tb PFK KinaseGlo: inconclusive; Tb PFK inh-2: inconclusive

How did Cc1cc(F)ccc1NCc1ccc([N+](=O)[O-])cc1 do in these assays?
FEN1 inhibitor: -21%; PI5P4K alpha inh: 12; WRN helicase inh: -1%; Tb PGK inh: -10%; TDP1 inh: 6%; Tb PFK inh-1: inconclusive; Tb PFK KinaseGlo: inconclusive; Tb PFK inh-2: inconclusive

What do the screens show for `O=C(O)c1ccc([N+](=O)[O-])c([N+](=O)[O-])c1`?
FEN1 inhibitor: -7%; PI5P4K alpha inh: -50*; WRN helicase inh: 3%; Tb PGK inh: -12%

What do the screens show for `COc1ccc(/C=C2/C(=O)NC(=O)N(Cc3ccco3)C2=O)cc1`?
TDP1 inh: -6%; Tb PFK inh-1: inconclusive

What do the screens show for `O=c1cnn(Cc2ccc(Cl)c(Cl)c2)c2ccccc12`?
FEN1 inhibitor: -2%; PI5P4K alpha inh: -1; WRN helicase inh: -4%; Tb PGK inh: -3%; TDP1 inh: 0%; Tb PFK inh-1: inconclusive; Tb PFK KinaseGlo: 12µM*; Tb PFK inh-2: 24µM*

How did CC(=NCCCn1ccnc1)c1c(O)n(-c2ccccc2)c(=O)[nH]c1=O do in these assays?
FEN1 inhibitor: 5%; PI5P4K alpha inh: 3; WRN helicase inh: 7%; Tb PGK inh: inactive; TDP1 inh: -1%; Tb PFK inh-1: 0%

What do the screens show for `Cl/C=C\Cl`?
TDP1 inh: 9%

What do the screens show for `O=C(Cl)C(Cl)(Cl)Cl`?
TDP1 inh: 13%

Results for O=C(CC1SC(=O)N(c2ccccc2)C1=O)Nc1ccc(Br)cc1 (centres undefined) ?
FEN1 inhibitor: -3%; PI5P4K alpha inh: -13; WRN helicase inh: inconclusive; Tb PGK inh: 2%; TDP1 inh: 2%; Tb PFK inh-1: 19µM*; Tb PFK KinaseGlo: inconclusive; Tb PFK inh-2: inconclusive

Results for NS(=O)(=O)c1ccc(NC(=O)C2COc3ccccc3O2)cc1 (centres undefined) ?
FEN1 inhibitor: 0%; PI5P4K alpha inh: -1; WRN helicase inh: 4%; Tb PGK inh: -6%; TDP1 inh: 2%; Tb PFK inh-1: 21µM*; Tb PFK KinaseGlo: 6.7µM*; Tb PFK inh-2: 30µM*

How did CC(Cc1ccc(C(C)(C)C)cc1)CN1CCCCC1 (centres undefined) do in these assays?
TDP1 inh: 3%

How did Cc1ccc([N+](=O)[O-])cc1 do in these assays?
FEN1 inhibitor: -10%; PI5P4K alpha inh: 2; WRN helicase inh: 5%; Tb PGK inh: -2%; TDP1 inh: 1%; Tb PFK inh-1: -3%

What do the screens show for `Oc1ccc2c3c1O[C@H]1c4c(c5ccccc5n4Cc4ccccc4)C[C@]4(O)[C@H](C2)N(CC2CC2)CC[C@@]314`?
TDP1 inh: 20%[56.1 µM]

Results for COc1ccc(OCC(=O)OCC(=O)Nc2ccc3[nH]c(=O)[nH]c3c2)cc1 ?
FEN1 inhibitor: -18%; PI5P4K alpha inh: -4; WRN helicase inh: -11%; Tb PGK inh: -10%; TDP1 inh: 0%; Tb PFK inh-1: 30µM*; Tb PFK KinaseGlo: inconclusive; Tb PFK inh-2: inconclusive

Results for Cc1cc(C(=O)OCC(=O)Nc2cccc(F)c2)c(C)n1C1CC1 ?
FEN1 inhibitor: -8%; PI5P4K alpha inh: 1; WRN helicase inh: 6%; Tb PGK inh: -7%; TDP1 inh: 7%; Tb PFK inh-1: -8%

How did Cc1cccc(C)c1NCc1n[nH]c(=S)n1-c1ccccc1 do in these assays?
FEN1 inhibitor: 7%; PI5P4K alpha inh: 1; WRN helicase inh: -2%; Tb PGK inh: 4%; TDP1 inh: -2%; Tb PFK inh-1: inconclusive; Tb PFK KinaseGlo: 3µM*; Tb PFK inh-2: 7.6µM*

How did Clc1cccc2c3c([nH]c12)CCNC3 do in these assays?
FEN1 inhibitor: -3%; PI5P4K alpha inh: 4; WRN helicase inh: 14%; Tb PGK inh: inactive; Tb PFK inh-1: inconclusive; Tb PFK KinaseGlo: inconclusive; Tb PFK inh-2: inconclusive

How did O=C(N/N=C/c1ccc2c(c1)OCO2)C1COc2ccccc2O1 (centres undefined) do in these assays?
FEN1 inhibitor: -20%; WRN helicase inh: -14%; TDP1 inh: 4%; Tb PFK inh-1: inconclusive; Tb PFK KinaseGlo: 19µM*; Tb PFK inh-2: 21µM*

Results for Cn1c(O)c(C=Nc2ccccc2-c2ccccc2)c(=O)n(C)c1=O ?
FEN1 inhibitor: -13%; PI5P4K alpha inh: 3; WRN helicase inh: 2%; Tb PGK inh: 2%; Tb PFK inh-1: -2%

What do the screens show for `C[C@@H]1O[C@@H](O[C@H]2C[C@@H](O)[C@]3(CO)[C@H]4[C@H](O)C[C@]5(C)[C@@H]([C@@H]6COC(=O)C6)CC[C@]5(O)[C@@H]4CC[C@]3(O)C2)[C@H](O)[C@H](O)[C@H]1O`?
TDP1 inh: -10%[56.1 µM]

Results for NC1CCc2cc(O)c(O)cc2C1 (centres undefined) ?
FEN1 inhibitor: 0%; PI5P4K alpha inh: -24; WRN helicase inh: -7%; Tb PGK inh: -8%; TDP1 inh: 12%; Tb PFK inh-1: 6.7µM*; Tb PFK KinaseGlo: 2.7µM*; Tb PFK inh-2: 2.7µM*

How did CNC1C2CN3CCC(O2)C13 (centres undefined) do in these assays?
TDP1 inh: 11%[56.1 µM]
